PubChem BioAssay AID1159524 (National Center for Advancing Translational Sciences (NCATS), 2015)
Out of some 410,000 compounds screened, about 5,100 (1.2%) were called active. A call without a number means that no potency is given here. Not shown: some 8% with an inconclusive outcome. Calls come from the whole dose curve; tested in HEK293T cells. The full list was thinned out, with actives kept by preference.

Assay: High Throughput Screening for Foot and Mouth Disease Virus Antivirals; note: read-out not given here; nearly all actives have a fitted effect of over 45% in size
Settings: FMDV antiviral cell-based qHTS; series mostly up to 57.9 µM
Potency is the fitted concentration of half-maximal effect.

Row | Compound | Potency
1 | C=CCOc1ccc(/C=C/C(=O)OC(C)C(=O)Nc2ccc(NC(C)=O)cc2)cc1 (stereo not given) | inactive
2 | Cc1n[nH]c(C)c1S(=O)(=O)N1CCCC(C(=O)NCC2COc3ccccc3O2)C1 (stereo not given) | inactive
3 | N#Cc1ccc(CN2CCCC3(CCN(C(=O)c4ccco4)CC3)C2)cc1 | inactive
4 | CCn1c2ccccc2c2cc(CN3CCN(Cc4cccc(Cl)c4)CC3)ccc21 | inactive
5 | COc1cc(=O)n2c(c1C(=O)NCc1ccco1)CCN(Cc1ccccc1)CC2 | inactive
6 | CC(=O)Nc1c(C)nn(-c2ccccc2)c1N1CCC(C(=O)Nc2cc(Cl)ccc2C)CC1 | inactive
7 | Oc1ccc(-c2c(-c3ccccc3)nn3c(C(F)(F)F)cc(C(F)(F)F)nc23)cc1 | inactive
8 | c1ccc(CN2CC[C@@]3(CCCNC3)C2)cc1 | inactive
9 | Cc1nnc(SCc2cccc(Cl)c2)n(N)c1=O | inactive
10 | CC(=O)N1CCC(C(=O)Nc2nc(-c3ccccc3)ns2)CC1 | 2.82 µM (active)
11 | CN(Cc1cn(Cc2ccc(C(F)(F)F)cc2)nn1)C1CN(Cc2cn(Cc3ccc(C(F)(F)F)cc3)nn2)S(=O)(=O)C1 (stereo not given) | 17.8 µM (active)
12 | Cc1ccc(-n2cc3ccc([N+](=O)[O-])cc3n2)cc1 | inactive
13 | CC(=O)c1c(C)[nH]c(C(=O)OCC(=O)NCCC(C)C)c1C | inactive
14 | COc1ccc(-c2c(C)c3ccc(O)c(CN4CCCC4)c3oc2=O)cc1OC | inactive
15 | COc1ccc(-c2cn3nc(N4CCCC(C(=O)NCCCOC(C)C)C4)sc3n2)cc1 (stereo not given) | inactive
16 | Cc1ccccc1Cn1nc(C)c(NC(=O)c2cc(-c3ccc(F)cc3)on2)c1C | inactive
17 | Cc1ccc(NC(=O)N2CCC(C(=O)NCc3ccc(F)cc3)CC2)cc1 | 7.08 µM (active)
18 | CC(=O)OCC(=O)C1CCC2C3CCC4=CC(=O)CC[C@@]4(C)C3CC[C@]12C (stereo not given in full) | inactive
19 | COc1cccc(-c2cc(NCCc3c[nH]c4ccc(OC)cc34)ncn2)c1 | inactive
20 | O=C(CSc1nc(=O)n(Cc2cccnc2)c2c1CCC2)Nc1ccc(F)cc1F | inactive
21 | COc1ccc(C2Oc3c(I)c(OC)cc(OC)c3CC2O)cc1OC (stereo not given) | inactive
22 | Nc1nc2c(nc(Cl)n2C2OC(CO)C(O)C2O)c(=O)[nH]1 (stereo not given) | inactive

Row | Compound | Potency
23 | Cc1cc(C(=O)COC(=O)c2cccs2)c(C)n1-c1c(C)n(C)n(-c2ccccc2)c1=O | inactive
24 | Cc1cccc(NC(=O)CSc2nc3c([nH]c4ccccc43)c(=O)n2-c2cc(C)cc(C)c2)c1 | inactive
25 | CCOc1cccc(=NC2CCCCC2)c2c(C)[nH]c(C)c12 | 28.2 µM (active)
26 | O=C(NCCc1ccccc1)c1ccc2c(c1)N(Cc1ccccc1)C(=O)c1ccccc1S2(=O)=O | inactive
27 | Cc1c(C(=O)N2CCCC2)oc2c1-c1nn(CC(=O)NCc3ccc(OC(C)C)cc3)cc1CC2 | 28.2 µM (active)
28 | COc1cccc(N2CCN(C(=O)Nc3ccc4c(c3)NC(=O)CO4)CC2)c1 | inactive
29 | Cc1ccnc(NS(=O)(=O)c2ccc(NC(=O)c3ccc(S(=O)(=O)N(C)C)cc3)cc2)n1 | inactive
30 | C1CC[C@H]([C@@]23C[C@H](C[C@H]4CCCN[C@H]42)[C@@H]2CCCCN2C3)NC1 | inactive
31 | CN(NC(=O)c1ccccc1F)c1nc(C(F)(F)F)nc2ccccc12 | inactive
32 | CNc1nc(-c2ccccc2OC)nc2ccccc12 | inactive
33 | O=c1c2ccccc2nc(/C=C/c2ccco2)n1-c1ccccc1O | inactive
34 | Cc1ccsc1C(=O)OCC(=O)c1cc(C)n(CC2CCCO2)c1C (stereo not given) | 100 µM (active)
35 | CC(=O)c1c(C)[nH]c(C(=O)OCC(=O)Nc2sc3c(c2C#N)CCCC3)c1C | 17.8 µM (active)
36 | COc1ccc(-n2c(=O)c(-c3cn(C)c4ccccc34)nc3cnc(OC)nc32)cc1 | inactive
37 | CC1=C(C(=O)OCc2ccccc2)C(c2ccco2)n2ncnc2N1 (stereo not given) | 28.2 µM (active)
38 | CCCS(=O)(=O)c1ncc(Cl)c(C(=O)Nc2scc(-c3ccccc3)c2C(=O)OCC)n1 | 25.1 µM (active)
39 | Cc1cc(C)c2oc(-c3cccc(NC(=O)c4cccc(F)c4)c3C)nc2c1 | inactive
40 | CCCC(=O)Nc1ccc(C(=O)NCCCn2ccnc2)cc1 | inactive
41 | COc1ccc(CCNC(=O)C(=O)NCC(c2ccco2)S(=O)(=O)c2cccs2)cc1OC (stereo not given) | inactive
42 | CCCc1[nH]nc2c1C(c1ccc(Br)s1)C(C#N)=C(N)O2 (stereo not given) | 25.1 µM (active)
43 | COc1cccc(C(=O)N(Cc2cccc(Cl)c2)Cc2ccco2)c1 | inactive
44 | COc1ccccc1CNC(=O)c1ccc(Cl)c(S(=O)(=O)N2CCCC2)c1 | inactive

Row | Compound | Potency
45 | COc1ccc(CCCOC(Cn2ccnc2)c2ccc(OC)cc2)cc1 (stereo not given) | inactive
46 | C/C=C(\C)C(=O)OC1C(OC(=O)C2(C)OC2C)c2cc3ccc(=O)oc3cc2OC1(C)C (stereo not given) | inactive
47 | COCC(=O)N1CCC2(CCCN(c3ccccc3)C2)CC1 | inactive
48 | O=C(O)CCn1c(O)c(C=C2N=c3ccccc3=N2)sc1=S | 10 µM (active)
49 | COc1cc(C)c(CN2CCc3nnc(C(C)NC(=O)c4cccnc4)n3CC2)cc1C (stereo not given) | inactive
50 | COc1ccc(-c2cc(C(=O)NCc3cc(OC)c(OC)c(OC)c3)[nH]n2)cc1 | inactive
51 | O=C(NCc1cccnc1)c1ccc(CS(=O)(=O)c2ccc(Br)cc2)o1 | inactive
52 | CCCCCCCCCCCCCCCC(=O)OC/C=C(C)/C=C/C=C(C)/C=C/C1=C(C)CCCC1(C)C | inactive
53 | Cc1ccccc1-c1nc(CS(=O)(=O)CC(=O)N2CCc3ccccc3C2)c(C)o1 | inactive
54 | CC1CC[C@@]23CCC4(C)[C@@]5(C)CCC6C(C)(C)C(O)CC[C@@]6(C)C5C=C[C@@]4(OC2=O)C3C1C (stereo not given in full) | inactive
55 | COc1cc(OC)cc(C(=O)Nc2ccc3nc(Nc4cccc(C(F)(F)F)c4)cc(C)c3c2)c1 | inactive
56 | Nc1ncnc2c1ncn2C1CC(O)C(CO)O1 (stereo not given) | inactive
57 | N#CCCn1c(=O)c(-c2cc(F)cc(F)c2)nc2cnc(Oc3ccccc3)nc21 | inactive
58 | COc1ccc(CNC(=O)c2ccc(NC(=O)N3CC4CCCN4c4ccccc43)cc2)cc1 (stereo not given) | inactive
59 | O=C(OCC(=O)N1CCN(C(=O)c2ccco2)CC1)c1c(Cl)cccc1Cl | inactive
60 | Cc1ccc(C)c(N2CCN(C(=O)Cn3nc(C)c4sc5ccccc5c4c3=O)CC2)c1 | inactive
61 | CCOc1ccc(OCC)c(Nc2nc3ccccc3n3nnnc23)c1 | inactive
62 | CCOc1cc(C(=O)Nc2nnc3n2CCS3)cc(OCC)c1OCC | inactive
63 | O=c1c(-c2ccc(F)cc2)nc2cncnc2n1-c1ccccc1 | inactive
64 | Cc1ccc(Cl)cc1NC(=O)CSc1nc2ccccc2nc1Cc1ccccc1 | inactive
65 | CCCNC(=O)c1ccc(Cn2c(SCC(N)=O)nc3ccccc3c2=O)cc1 | inactive
